# Unmarked numbers belong to inactive results. Records with an inconclusive call do not appear. A call without a number means that no potency is given here. Activity calls are given as the source filed them. Unless noted, the call rests on the fitted dose curve; in most records, active means well fitted curve in the direction sought with a large enough effect in the repeat runs; inconclusive means weak or mixed curves; inactive means no such curve, though single readings can be large; an effect the other way counts as inactive or inconclusive.
# Tests used:
# [1] = molecular target: Progesterone receptor (Homo sapiens) (UniProt P06401); assay: qHTS assay to identify small molecule agonists of the progesterone receptor (PR) signaling pathway (AID 1346784; calls by dose curve; further: nearly all actives have a fitted effect of over 30% in size; further: potency means the concentration at half of the fitted maximal effect)
# Outline: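 Using charcoal-stripped serum (2%) to limit endogenous steroids, PR-UAS-bla HEK 293T cells received compounds for 16 hr at 37C after 6 hr plating; beta-lactamase FRET fluorescence was recorded following 2 hr substrate loading at room temperature.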
# [2] = molecular target: Progesterone receptor (Homo sapiens) (UniProt P06401); assay: qHTS assay to identify small molecule antagonists of the progesterone receptor (PR) signaling pathway (AID 1346795; active means well fitted inhibition curve with a large enough effect in the signal ratio in the repeat runs, not every such curve was filed as active; the % refers to the signal ratio; further: potency means the concentration at half of the fitted maximal effect)
# Outline: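 Inhibition of R5020-induced (1 nM final) beta-lactamase reporter signal in PR-UAS-bla HEK293T cells was scored by FRET fluorescence after overnight (16 hr) compound treatment.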
# [3] = qHTS assay to identify small molecule agonists of the progesterone receptor (PR) signaling pathway - cell viability counter screen (AID 1346799; calls by dose curve; further: nearly all actives have a fitted effect of over 45% in size)
# Outline: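 Cytotoxicity in PR-bla HEK293T cells: 16 h compound, 37C; CellTiter-Glo added post-FRET read; luminescence after 30 min RT.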
# [4] = qHTS assay to identify small molecule antagonists of the TGF-beta/Smad signaling pathway - cell viability counter screen (AID 1346824); further: nearly all actives have a fitted effect of over 50% in size
# Outline: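 Cytotoxicity counter-screen run in the same wells as the beta-lactamase Smad reporter read: CellTiter-Glo luminescence after 30 min at room temperature. HEK 293T SBE-bla cells had 5 hr compound exposure at 37 C with TGF-beta1 (0.25 ng/mL stock).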
# [5] = qHTS assay to identify small molecule agonists of the TGF-beta/Smad signaling pathway - cell viability counter screen (AID 1346829); further: top concentration of the series differs between compounds; nearly all actives have a fitted effect of over 45% in size
# Outline: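 CellTiter-Glo luminescence readout; SBE-bla HEK 293T cells, overnight plating, compound 5 hr at 37 C/5% CO2, then bla substrate 2 hr RT, then CellTiter-Glo 30 min RT.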
# [6] = qHTS assay to identify small molecule agonists of the TGF-beta/Smad signaling pathway (AID 1346859; active means well fitted activation curve with a large enough effect in the signal ratio in the repeat runs, not every such curve was filed as active; the % refers to the signal ratio; further: series mostly up to about 77 µM)
# Outline: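 Stable Smad binding element-beta-lactamase HEK 293T cells; 5 hr compound exposure at 37 C under 5% CO2; 2 hr room-temperature substrate step; fluorescence excited at 405 nm, collected at 460 nm and 530 nm.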
# [7] = Human pregnane X receptor (PXR) small molecule agonists, qHTS cell viability counter screen (AID 1346977); further: nearly all actives have a fitted effect of over 50% in size
# Outline: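 Readout is CellTiter-Fluor fluorescence from PXR-Luc HepG2 cells. Plated cells rested 5hr, then were treated with compounds for 24hr at 37C and 5% CO2, with reagent present during the last hour.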
# [8] = molecular target: Thyrotropin-releasing hormone receptor (Homo sapiens) (UniProt P34981); assay: qHTS assay to identify small molecule antagonists of the thyrotropin-releasing hormone receptor (TRHR) signaling pathway (AID 1346877; active means well fitted inhibition curve with a large enough effect in the repeat runs, not every such curve was filed as active; further: series mostly up to about 51 µM)
# Outline: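 Kinetic fluorescence (3 min, 1 s resolution) following stimulation with TRH at 1 nM final; HEK293 cells bearing human TRHR; 5 min compound preincubation at RT; concentration-response over 15 points, triplicates.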
# [9] = molecular target: Thyrotropin-releasing hormone receptor (Homo sapiens) (UniProt P34981); assay: qHTS assay to identify small molecule agonists of the thyrotropin-releasing hormone receptor (TRHR) signaling pathway (AID 1346891; calls by dose curve;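 further: HEK293 cells expressing TRHR with calcium dye readout; series mostly up to about 58 µM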)
# Outline: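 In 1536-format, 1500 TRHR-Hek293 cells per well grew 18 h, took up calcium dye for 2 h at 37 °C, received compound, and were read kinetically; 15-point titrations, triplicates.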
# [10] = qHTS assay to identify small molecule antagonists of the progesterone receptor (PR) signaling pathway - cell viability counter screen (AID 1346798); further: nearly all actives have a fitted effect of over 50% in size; further: potency means the concentration at half of the fitted maximal effect; on activity change, negative = cytotoxicity: series mostly up to about 92 µM
# Outline: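 ATP content as viability readout: CellTiter-Glo luminescence, 30 min room temperature, in PR-UAS-bla HEK293T cells after 16 hr compound/R5020 treatment at 37C and 5% CO2.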
# Sequence of Thyrotropin-releasing hormone receptor (Homo sapiens) (P34981 whole entry, looked up): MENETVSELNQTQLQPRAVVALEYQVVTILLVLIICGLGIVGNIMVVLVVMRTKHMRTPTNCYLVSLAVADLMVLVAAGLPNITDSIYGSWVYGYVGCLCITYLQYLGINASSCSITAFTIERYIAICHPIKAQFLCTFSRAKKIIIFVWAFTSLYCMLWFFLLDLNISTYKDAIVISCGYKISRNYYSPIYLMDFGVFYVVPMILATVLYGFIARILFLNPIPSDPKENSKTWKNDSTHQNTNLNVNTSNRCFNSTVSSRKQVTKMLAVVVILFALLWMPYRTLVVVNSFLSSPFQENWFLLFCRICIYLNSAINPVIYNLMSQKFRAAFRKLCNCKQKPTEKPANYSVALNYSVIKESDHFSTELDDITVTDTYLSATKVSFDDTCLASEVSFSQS
# Sequence of Progesterone receptor (Homo sapiens) (P06401 whole entry, looked up): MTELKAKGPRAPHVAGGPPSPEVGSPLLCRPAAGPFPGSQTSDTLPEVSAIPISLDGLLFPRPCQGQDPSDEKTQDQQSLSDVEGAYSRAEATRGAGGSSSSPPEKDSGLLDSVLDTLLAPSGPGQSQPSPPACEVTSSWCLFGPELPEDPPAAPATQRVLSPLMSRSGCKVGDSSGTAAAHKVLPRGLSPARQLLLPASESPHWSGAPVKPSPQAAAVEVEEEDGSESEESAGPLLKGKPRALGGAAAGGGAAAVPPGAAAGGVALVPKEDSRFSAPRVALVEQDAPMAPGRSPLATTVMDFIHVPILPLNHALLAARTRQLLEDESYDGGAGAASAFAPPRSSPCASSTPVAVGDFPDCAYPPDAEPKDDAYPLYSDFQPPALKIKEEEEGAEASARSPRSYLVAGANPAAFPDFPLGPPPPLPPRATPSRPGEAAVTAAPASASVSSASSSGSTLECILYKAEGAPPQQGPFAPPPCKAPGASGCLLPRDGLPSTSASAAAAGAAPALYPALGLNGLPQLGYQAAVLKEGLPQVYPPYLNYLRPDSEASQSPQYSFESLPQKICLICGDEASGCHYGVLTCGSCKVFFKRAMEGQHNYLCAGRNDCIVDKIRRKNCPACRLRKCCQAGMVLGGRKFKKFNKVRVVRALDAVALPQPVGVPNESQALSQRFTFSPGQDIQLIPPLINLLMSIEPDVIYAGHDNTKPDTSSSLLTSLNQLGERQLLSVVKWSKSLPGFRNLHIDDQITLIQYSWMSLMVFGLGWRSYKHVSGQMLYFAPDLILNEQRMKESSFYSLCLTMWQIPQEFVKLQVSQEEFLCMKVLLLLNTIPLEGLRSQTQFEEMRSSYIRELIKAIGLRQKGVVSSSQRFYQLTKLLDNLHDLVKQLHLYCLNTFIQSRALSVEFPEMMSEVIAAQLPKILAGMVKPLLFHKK
structure (smiles),measurement,setting,value
CC(C)CCCCCCc1ccc(OCCOCCO)cc1,Potency,[1],inactive
same,Potency,[2],inactive
same,Potency,[3],inactive
same,outcome,[4],inactive
same,outcome,[5],inactive
same,outcome,[6],inactive
same,Potency,[7],inactive
CN1CCN(C2=Nc3cc(F)ccc3Cc3ccccc32)CC1,Potency,[1],inactive
same,Potency,[2],18.8 µM (active)
same,Potency,[3],inactive
same,outcome,[4],inactive
same,outcome,[5],inactive
same,outcome,[6],inactive
same,outcome,[8],inactive
same,Potency,[9],inactive
FC(F)(F)C(F)(F)C(F)(F)C(F)(F)C(F)(F)C(F)(F)C(F)(F)C(F)(F)Br,Potency,[1],inactive
same,Potency,[2],inactive
same,Potency,[3],inactive
same,outcome,[4],inactive
same,outcome,[5],inactive
same,outcome,[6],inactive
same,outcome,[8],inactive
same,Potency,[9],inactive
same,Potency,[7],inactive
CC(C)S,Potency,[1],inactive
same,Potency,[2],inactive
same,Potency,[3],inactive
same,outcome,[5],inactive
same,outcome,[6],inactive
same,outcome,[8],inactive
same,Potency,[9],inactive
same,Potency,[7],inactive
CCCC(CCC)(C(=O)OCC)C(=O)OCC,Potency,[1],inactive
same,Potency,[2],inactive
same,Potency,[3],inactive
same,outcome,[5],inactive
same,outcome,[6],inactive
same,outcome,[8],inactive
same,Potency,[9],inactive
C=CC1CO1 (stereo not drawn),Potency,[1],inactive
same,Potency,[2],inactive
same,Potency,[3],inactive
same,outcome,[4],inactive
same,outcome,[5],inactive
same,outcome,[6],inactive
same,outcome,[8],inactive
same,Potency,[9],inactive
FC(F)(F)C(Cl)(Cl)Cl,Potency,[1],inactive
same,Potency,[2],inactive
same,Potency,[3],inactive
same,outcome,[4],inactive
same,outcome,[5],inactive
same,outcome,[6],inactive
same,outcome,[8],inactive
same,Potency,[9],inactive
O=C(O)CN(CCN(CC(=O)O)CC(=O)O)CCN(CC(=O)O)CC(=O)O,activation,[1],9.07% [at 19 µM]
same,"activity change, negative = inhibition",[2],-12.7% [at 18.9 µM]
same,"activity change, negative = cytotoxicity",[3],-4.49% [at 19 µM]
same,"viability change, negative = cytotoxic",[4],3.31% [at 15.8 µM]
same,"activity change, negative = cytotoxicity",[5],9.66% [at 15.8 µM]
same,activation,[6],3.97% [at 15.8 µM]
same,"activity, negative = inhibition",[8],0.832% [at 10.5 µM]
same,activation,[9],-0.051% [at 11.8 µM]
Clc1cccc(-c2cc(Cl)cc(Cl)c2)c1,Potency,[1],inactive
same,Potency,[10],inactive
same,outcome,[4],inactive
same,outcome,[5],inactive
same,outcome,[6],inactive
same,outcome,[8],inactive
same,Potency,[9],inactive
same,Potency,[7],inactive
CCOc1ccc(OCC)c(Cl)c1,Potency,[1],inactive
same,Potency,[10],inactive
same,Potency,[3],inactive
same,outcome,[4],inactive
same,outcome,[5],inactive
same,outcome,[6],inactive
same,outcome,[8],inactive
same,Potency,[9],inactive
same,Potency,[7],inactive
C[C@]12CCC(=O)C=C1CC[C@@H]1[C@@H]2CC[C@@]2(C)[C@H]1CC[C@]2(O)C(=O)CO,Potency,[1],8.41 µM (active)
same,Potency,[10],inactive
same,outcome,[4],inactive
same,outcome,[5],inactive
same,outcome,[6],inactive
same,outcome,[8],inactive
same,Potency,[9],inactive
same,Potency,[7],inactive
O=Cc1ccc(O)c(O)c1O,Potency,[1],inactive
same,Potency,[10],inactive
same,Potency,[3],inactive
same,outcome,[4],inactive
same,outcome,[5],inactive
same,outcome,[6],inactive
same,outcome,[8],inactive
same,Potency,[9],inactive
O=c1[nH]cnc2c1ncn2[C@@H]1O[C@H](CO)[C@@H](O)[C@H]1O,Potency,[1],inactive
same,Potency,[10],inactive
same,Potency,[3],inactive
same,outcome,[4],inactive
same,outcome,[5],inactive
same,outcome,[6],inactive
same,outcome,[8],inactive
same,Potency,[9],inactive
same,Potency,[7],inactive
Cc1c(-c2ccccc2)oc2c(C(=O)OCCN3CCCCC3)cccc2c1=O,Potency,[1],inactive
same,Potency,[10],inactive
same,Potency,[3],inactive
same,outcome,[4],inactive
same,outcome,[8],inactive
same,Potency,[9],inactive
same,Potency,[7],inactive
COC(=O)c1ccc(OC)cc1,Potency,[1],inactive
same,Potency,[2],inactive
same,Potency,[3],inactive
same,outcome,[5],inactive
same,outcome,[8],inactive
same,Potency,[9],inactive
same,Potency,[7],inactive
CC(Oc1c(Cl)cccc1Cl)C1=NCCN1 (stereo not drawn),Potency,[1],inactive
same,Potency,[10],29.8 µM (active)
same,outcome,[4],inactive
same,outcome,[6],inactive
same,outcome,[8],inactive
same,Potency,[9],inactive
same,Potency,[7],inactive
CC(C)C[C@H](NC(=O)OCC1c2ccccc2-c2ccccc21)C(=O)O,Potency,[1],inactive
same,Potency,[10],inactive
same,Potency,[3],inactive
same,outcome,[5],inactive
CC(C)C(=O)OCC(C)(C)C(O)C(C)C (stereo not drawn),Potency,[1],inactive
same,Potency,[3],inactive
same,outcome,[4],inactive
same,outcome,[5],inactive
same,outcome,[6],inactive
same,outcome,[8],inactive
same,Potency,[9],inactive
same,Potency,[7],inactive
Cc1cc2nc(N)sc2cc1C,Potency,[1],inactive
same,Potency,[10],inactive
same,Potency,[3],inactive
same,outcome,[4],inactive
same,outcome,[5],inactive
same,Potency,[7],inactive
CCc1nnc(NS(=O)(=O)c2ccc(N)cc2)s1,Potency,[1],inactive
same,Potency,[2],inactive
same,outcome,[4],inactive
same,outcome,[5],inactive
same,Potency,[7],inactive
CCCCc1ccc2nc(NC(=O)OC)[nH]c2c1,Potency,[1],inactive
same,Potency,[2],4.22 µM (active)
same,outcome,[4],inactive
same,outcome,[5],inactive
same,outcome,[6],inactive
same,outcome,[8],inactive
same,Potency,[9],inactive
same,Potency,[7],inactive
c1ccc(CN(CC2=NCCN2)c2ccccc2)cc1,Potency,[1],inactive
same,Potency,[10],inactive
same,Potency,[3],inactive
same,outcome,[4],inactive
same,outcome,[5],inactive
same,outcome,[6],inactive
N#Cc1ccc(C(c2ccc(C#N)cc2)n2cncn2)cc1,Potency,[1],inactive
same,Potency,[2],inactive
same,outcome,[4],inactive
same,outcome,[6],inactive
same,outcome,[8],inactive
same,Potency,[9],inactive
same,Potency,[7],inactive
C=O,Potency,[1],inactive
same,Potency,[2],inactive
same,Potency,[3],inactive
same,outcome,[6],inactive
same,outcome,[8],inactive
same,Potency,[9],inactive
CCOc1ccccc1N,Potency,[1],inactive
same,Potency,[2],inactive
same,outcome,[4],inactive
same,outcome,[5],inactive
same,Potency,[7],inactive
CCN(CCCc1ccccc1)CCCc1ccccc1,Potency,[1],inactive
same,Potency,[2],inactive
same,outcome,[5],inactive
same,outcome,[8],inactive
same,Potency,[9],inactive
CCOC(=O)NCCC[Si](OCC)(OCC)OCC,Potency,[1],inactive
same,Potency,[2],inactive
same,Potency,[3],inactive
same,outcome,[5],inactive
same,outcome,[8],inactive
same,Potency,[9],inactive
same,Potency,[7],inactive

# Source: PubChem BioAssay (Tox21)
